Compound activity: PubChem, Broad Institute
NOMO-1 viab: NOMO-1 AML cell viability reduction, primary screen, STK33 inhibitor project, CellTiter-Glo luminescence | NOMO-1 AML viability, 72 h | inhibition, % (no concentration beside the values) | 37,000 tested, 7.5% active; in the data active means inhibition above about 80%
STK33 inh: STK33 kinase inhibitors, primary screen, biochemical, luminescence, ADP-Glo, MBP substrate; Serine/threonine-protein kinase 33 (Homo sapiens), Q9BYT3; 27,000 tested, 0.44% active; AID 2322, 2010; inhibition, % at 12.5 µM; in the data active means inhibition above about 20%
Target sequence (Q9BYT3 whole entry, looked up): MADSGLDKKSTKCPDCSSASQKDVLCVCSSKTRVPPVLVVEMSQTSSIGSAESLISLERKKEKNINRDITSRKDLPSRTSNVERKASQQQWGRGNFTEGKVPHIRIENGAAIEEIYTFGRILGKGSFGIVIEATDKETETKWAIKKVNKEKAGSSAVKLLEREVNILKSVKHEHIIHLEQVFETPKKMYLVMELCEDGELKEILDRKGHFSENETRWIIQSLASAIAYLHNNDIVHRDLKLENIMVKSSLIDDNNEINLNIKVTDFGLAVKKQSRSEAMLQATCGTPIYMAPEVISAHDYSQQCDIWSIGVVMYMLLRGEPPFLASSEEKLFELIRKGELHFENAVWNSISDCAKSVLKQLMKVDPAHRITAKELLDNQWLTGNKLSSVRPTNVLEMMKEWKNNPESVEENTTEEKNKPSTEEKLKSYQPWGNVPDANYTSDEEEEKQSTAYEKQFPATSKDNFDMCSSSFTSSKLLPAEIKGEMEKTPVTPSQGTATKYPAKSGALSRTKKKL
PD-1 reverse act: activators reversing PD-1 mediated T-cell inhibition, primary screen, luminescence, primary human CD4 T cells, PD-L1 beads; CellTiter-Glo 96 h; activation, % (test concentration not listed); 29,000 tested, under 10 active; AID 2316, 2010; call rule not given here;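 further: 0% = median vehicle wells and 100% = positive control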
Starred values were filed as active, the others as inactive; · = no result shown. The sample as a whole holds a higher share of hits than the screen did.

SMILES	NOMO-1 viab	STK33 inh	PD-1 reverse act
Cc1ccc(S(=O)(=O)N(C)C[C@H]2Oc3c(NC(=O)Nc4ccc(C(F)(F)F)cc4)cccc3C(=O)N([C@H](C)CO)C[C@@H]2C)cc1	59	·	·
Clc1ccc(OCCCCSc2ncccn2)cc1	-3	1	1
CC(C)NC(=O)Nc1ccc2c(c1)CC(=O)N([C@@H](C)CO)C[C@H](C)[C@H](CN(C)CC1CCCCC1)O2	9	-5	1
CCc1ccc(C(=O)Oc2ccc(C#N)cc2)cc1	69	·	1
C[C@@H]1CN([C@H](C)CO)C(=O)c2cc(NS(=O)(=O)c3ccc(F)cc3)ccc2O[C@H]1CN(C)Cc1ccc(C(F)(F)F)cc1	81*	-2	-2
CCc1ccc(CN2CCN(Cc3ccc4c(c3)OCO4)CC2)cc1	32	·	0
COc1ccc(S(=O)(=O)Nc2ccc3c(c2)C(=O)N([C@@H](C)CO)C[C@H](C)[C@H](CN(C)Cc2ccc(Cl)c(Cl)c2)O3)cc1	93*	·	0
CSc1sc(C(=O)Sc2ccccc2)c2c1S(=O)(=O)N(C)c1ccccc1-2	121*	·	-1
CCc1ccc(/C(C#N)=C/C=C/c2ccccc2)cc1	115*	·	-1
C[C@@H]1CN([C@H](C)CO)C(=O)Cc2cc(NC(=O)Nc3ccccc3)ccc2O[C@H]1CN(C)Cc1ccc(-c2ccccc2)cc1	4	·	0
C[C@@H]1CCCCO[C@@H](CN(C)Cc2ccc(C(=O)Nc3ccccc3N)cc2)[C@@H](C)CN([C@H](C)CO)C(=O)c2cc(NC(=O)c3ccncc3)ccc2O1	62	·	-3
O=c1c(O[C@@H]2OC[C@H](O)[C@H](O)[C@H]2O)c(-c2ccc(O)c(O)c2)oc2cc(O)cc(O)c12	10	8	0
CC1(C)CC[C@]2(C(=O)OC3OC(CO)C(O)C(O)C3O)CC[C@]3(C)C(=CCC4[C@@]5(C)CC[C@H](OC6OC(C(=O)O)C(O)C(O)C6O)C(CO)(CO)C5CC[C@]43C)[C@@H]2C1 (stereo partly specified)	120*	-3	-3
COC(=O)c1cn(CC(=O)Nc2ccccc2C(F)(F)F)c2ccccc12	15	1	·
C[C@H]1CN([C@@H](C)CO)C(=O)c2cccc(NC(=O)Nc3ccccc3)c2O[C@H]1CN(C)Cc1ccc(C(=O)O)cc1	9	·	1
CC(C)N(C(=O)CSc1nc2ccc(Cl)cc2[nH]1)c1ccccc1	4	0	·
O=C1Oc2cc(O)cc(O)c2[C@@H](c2ccc(O)cc2)[C@H]1[C@H]1C(=O)Oc2cc(O)cc(O)c2[C@H]1c1ccc(O)cc1	19	28*	-2
C[C@@H]1CN([C@H](C)CO)C(=O)c2cccc(NC(=O)Nc3ccc(F)cc3)c2O[C@H]1CN(C)CC1CC1	57	·	·
COC(=O)c1c(NC(=S)Nc2ccc(S(=O)(=O)N3CCOCC3)cc2)sc2c1CCC(C)C2 (stereo unspecified)	·	0	·
O=C(NCc1cc2ccccc2[nH]1)c1cc(-c2ccccn2)nc2ccc(Br)cc12	11	-2	·
C[C@H](CO)N1C[C@H](C)[C@@H](CN(C)Cc2ccncc2)Oc2c(NC(=O)CCCCCC(=O)Nc3ccccc3N)cccc2C1=O	15	·	1
Cc1[nH]n2c(=O)c3c(nc2c1-c1ccccc1)CCC3	106*	·	-1
C/C=C(\C)C(=O)O[C@@H]1C(C)=C2[C@H]3OC(=O)[C@](C)(O)[C@]3(O)[C@H](OC(=O)C(C)CC)C[C@@](C)(OC(C)=O)[C@@H]2[C@H]1OC(=O)CCCCCCC (stereo partly specified)	·	-2	·
O=S(=O)(NCC1CCN(Cc2cccc(OCCO)c2)CC1)c1ccc(Cl)c(Cl)c1	·	2	·
COc1ccc(OCC(O)Cn2nc(C)cc2C)cc1 (stereo unspecified)	8	·	1
SMILES	NOMO-1 viab	STK33 inh	PD-1 reverse act
COc1ccc(Cl)cc1N(CC(=O)N1CCN(c2cccc(Cl)c2)CC1)S(C)(=O)=O	18	4	0
C[C@@H]1CN([C@@H](C)CO)C(=O)c2cc(NC(=O)Nc3ccc(C(F)(F)F)cc3)ccc2O[C@@H]1CN(C)C(=O)Nc1ccc(F)cc1	113*	·	-6
COC(=O)c1c(NC(=O)C2CC(=O)NN2Cc2ccccc2)sc2c1CCC(C)C2 (stereo unspecified)	109*	6	-6
C=CCn1c(-c2ccc(OC)cc2)c(C)sc1=Nc1ccc(C)cc1	23	·	0
CS(=O)(=O)N(CC(=O)Nc1cccc(Cl)c1Cl)c1cccc(F)c1	40	-4	1
C[C@H]1CN([C@@H](C)CO)C(=O)c2cccc(NC(=O)Nc3ccc4c(c3)OCO4)c2O[C@H]1CN(C)Cc1ccc(C(F)(F)F)cc1	15	·	0
c1ccc(-c2nsc(N3CCOCC3)n2)cc1	-1	·	1
Cc1cc(NC(=O)CSc2nnc(-c3ccccc3Cl)n2C)ccc1Br	32	-3	0
Cc1ccccc1NC(=O)CSc1nc(N)c2c3c(sc2n1)COC(C)(C)C3	20	2	·
CC1(C)CC(N=Cc2ccco2)CC(C)(C)N1	-14	·	1
Cc1noc(C)c1S(=O)(=O)Nc1ccc2c(c1)C(=O)N([C@H](C)CO)C[C@H](C)[C@@H](CN(C)Cc1ccc(C(=O)Nc3ccccc3N)cc1)OCCCC[C@@H](C)O2	127*	·	-1
O=Nc1c(O)n(CC(=O)Nc2ccccc2)c2ccccc12	16	·	0
CC1(C)C(=O)[C@@H]2O[C@@H]2[C@@]2(C)C1CC(=O)[C@]1(C)C2CC[C@@]2(C)[C@H](c3ccoc3)OC(=O)[C@H]3O[C@]321 (stereo partly specified)	37	1	·
C[C@@H]1CN([C@@H](C)CO)C(=O)c2cccc(NS(=O)(=O)c3ccc(Cl)cc3)c2O[C@@H]1CN(C)Cc1ccc(-c2ccccc2)cc1	115*	·	-4
C[C@H]1CN([C@@H](C)CO)C(=O)c2cc(NC(=O)Nc3ccc(C(F)(F)F)cc3)ccc2O[C@@H]1CN(C)Cc1ccc(Cl)c(Cl)c1	117*	0	-6
C[C@@H]1CN([C@@H](C)CO)C(=O)c2cccc(NC(=O)Nc3ccc(F)cc3)c2O[C@H]1CN(C)Cc1ccc(C(=O)Nc2ccccc2N)cc1	125*	·	-6
COc1ccc(NC(=O)Nc2ccc3c(c2)C(=O)N([C@@H](C)CO)C[C@@H](C)[C@@H](CN(C)Cc2ccc(Oc4ccccc4)cc2)O3)cc1	117*	1	-5
CC(NC(=O)c1ccccc1)c1nc2ccccc2n1Cc1ccc(Cl)cc1Cl (stereo unspecified)	21	4	-4
CSc1nnc(-c2ccccc2NC(=O)c2ccccc2)c(=O)[nH]1	12	1	3
C[C@H](CO)N1C[C@H](C)[C@@H](CN(C)Cc2ccc(Cl)c(Cl)c2)Oc2ccc(NC(=O)Nc3ccc(C(F)(F)F)cc3)cc2C1=O	65	·	·
Cc1ccccc1CN(CC(N)=O)S(=O)(=O)c1ccc(Cl)cc1	-6	-2	4
C[C@H]1CN([C@@H](C)CO)C(=O)c2cccc(NC(=O)Nc3ccc(F)cc3)c2O[C@@H]1CN(C)Cc1ccc(C(=O)Nc2ccccc2N)cc1	140*	·	-1
c1ccc(N=C(Nc2ccccc2)Nc2ccccc2)cc1	89*	·	-1
c1coc(-c2nnc(C3CCCCC3)o2)c1	-18	·	1
